# In the supplement of paper PMC8728848:
# The entries come from a sample that favours the strongest signals as a whole.
# How the values were obtained:
# Assay in all cases: glycan array binding signal (z-score within array); higher = stronger binding
# Conditions in all cases: glycan notation: IUPAC condensed, linker removed
# [1] = target: Fuc(a1-2)Gal(b1-3)GlcNAc(b1-3)GalNAc
# Method in brief: (§1)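 From the Consortium for Functional Glycomics database, 3228 arrays were curated, keeping only those whose protein sequence was available. Binding is given as a within-array Z-score averaged across arrays sharing a protein sequence and across linkers. Negative Z-scores can be read as non-binding.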
# [2] = target: Fuc(a1-2)Gal(b1-4)GlcNAc
# Method in brief: as §1
# [3] = target: Fuc(a1-2)Gal(b1-4)GlcNAc(b1-3)Gal(b1-4)GlcNAc
# Method in brief: as §1
# [4] = target: Fuc(a1-2)Gal6S(b1-3)GlcNAc6S
# Method in brief: as §1
# [5] = target: Fuc(a1-2)[Gal(a1-3)]Gal(b1-4)[Fuc(a1-3)]GlcNAc(b1-3)GalNAc
# Method in brief: as §1
# [6] = target: Fuc(a1-2)[GalNAc(a1-3)]Gal(b1-4)GlcNAc(b1-2)Man
# Method in brief: as §1
# [7] = target: Fuc(a1-3)[Gal(b1-4)]GlcNAc(b1-2)Man(a1-3)[Fuc(a1-3)[Gal(b1-4)]GlcNAc(b1-2)Man(a1-6)]Man(b1-4)GlcNAc(b1-4)GlcNAc
# Method in brief: as §1
# [8] = target: Fuc(a1-3)[Gal(b1-4)]GlcNAc(b1-6)[Gal(b1-3)GlcNAc(b1-3)]Gal(b1-4)Glc
# Method in brief: as §1
# [9] = target: Fuc(a1-3)[GalNAc(b1-4)]GlcNAc6S
# Method in brief: as §1
# [10] = target: Gal(a1-3)Gal(b1-3)GlcNAc(b1-3)GalNAc
# Method in brief: as §1
# [11] = target: Gal(a1-3)Gal(b1-4)Glc
# Method in brief: as §1
# [12] = target: Gal(a1-4)Gal(b1-3)GlcNAc(b1-2)Man(a1-3)[Gal(a1-4)Gal(b1-3)GlcNAc(b1-2)Man(a1-6)]Man(b1-4)GlcNAc(b1-4)GlcNAc
# Method in brief: as §1
# [13] = target: Gal(b1-3)GlcNAc(b1-2)Man
# Method in brief: as §1
# [14] = target: Gal(b1-3)[Fuc(a1-4)]GlcNAc(b1-3)Gal(b1-3)[Fuc(a1-4)]GlcNAc
# Method in brief: as §1
# [15] = target: Gal(b1-3)[Neu5Ac(b2-6)]GalNAc
# Method in brief: as §1
# [16] = target: Gal(b1-4)GlcNAc(b1-2)Man(a1-3)[Gal(b1-4)GlcNAc(b1-2)Man(a1-6)][GlcNAc(b1-4)]Man(b1-4)GlcNAc(b1-4)[Fuc(a1-6)]GlcNAc
# Method in brief: as §1
# [17] = target: Gal(b1-4)GlcNAc(b1-2)[Gal(b1-4)GlcNAc(b1-4)]Man(a1-3)[GlcNAc(b1-4)][Gal(b1-4)GlcNAc(b1-2)Man(a1-6)]Man(b1-4)GlcNAc(b1-4)GlcNAc
# Method in brief: as §1
# [18] = target: Gal(b1-4)GlcNAc(b1-3)Gal(b1-4)GlcNAc(b1-2)Man(a1-3)[Gal(b1-4)GlcNAc(b1-3)Gal(b1-4)GlcNAc(b1-2)Man(a1-6)]Man(b1-4)GlcNAc(b1-4)[Fuc(a1-6)]GlcNAc
# Method in brief: as §1
# [19] = target: Gal(b1-4)GlcNAc(b1-3)Gal(b1-4)GlcNAc(b1-3)Gal(b1-4)GlcNAc(b1-3)Gal(b1-4)GlcNAc(b1-3)Gal(b1-4)GlcNAc(b1-2)Man(a1-3)[Gal(b1-4)GlcNAc(b1-3)Gal(b1-4)GlcNAc(b1-3)Gal(b1-4)GlcNAc(b1-3)Gal(b1-4)GlcNAc(b1-3)Gal(b1-4)GlcNAc(b1-2)Man(a1-6)]Man(b1-4)GlcNAc(b1-4)GlcNAc
# Method in brief: as §1
# [20] = target: Gal(b1-4)GlcNAc(b1-3)Gal(b1-4)GlcNAc(b1-3)Gal(b1-4)GlcNAc(b1-3)Gal(b1-4)GlcNAc(b1-3)Gal(b1-4)GlcNAc(b1-2)Man(a1-3)[Gal(b1-4)GlcNAc(b1-3)Gal(b1-4)GlcNAc(b1-3)Gal(b1-4)GlcNAc(b1-3)Gal(b1-4)GlcNAc(b1-3)Gal(b1-4)GlcNAc(b1-2)Man(a1-6)]Man(b1-4)GlcNAc(b1-4)[Fuc(a1-6)]GlcNAc
# Method in brief: as §1
# [21] = target: Gal(b1-4)GlcNAc(b1-6)[Gal(b1-4)GlcNAc(b1-3)]GalNAc
# Method in brief: as §1
# [22] = target: Gal3S(b1-4)GlcNAc
# Method in brief: as §1
# [23] = target: Gal3S(b1-4)[Fuc(a1-3)]GlcNAc6S
# Method in brief: as §1
# [24] = target: Gal3S4S(b1-4)GlcNAc
# Method in brief: as §1
# [25] = target: Gal3S6S(b1-4)GlcNAc
# Method in brief: as §1
# [26] = target: Gal3S6S(b1-4)GlcNAc6S
# Method in brief: as §1
# [27] = target: Gal6S(b1-3)GlcNAc6S
# Method in brief: as §1
# [28] = target: Gal6S(b1-4)Glc6S
# Method in brief: as §1
# [29] = target: Gal6S(b1-4)GlcNAc6S
# Method in brief: as §1
# [30] = target: GalNAc3S(b1-4)[Fuc(a1-3)]GlcNAc
# Method in brief: as §1
# [31] = target: GalNAc4S6S(b1-4)GlcNAc
# Method in brief: as §1
# [32] = target: GlcNAc(a1-4)Gal(b1-3)GlcNAc
# Method in brief: as §1
# [33] = target: GlcNAc(b1-2)Man(a1-3)[GlcNAc(b1-4)][GlcNAc(b1-2)Man(a1-6)]Man(b1-4)GlcNAc(b1-4)GlcNAc
# Method in brief: as §1
# [34] = target: GlcNAc(b1-3)Gal(b1-4)GlcNAc(b1-3)Gal(b1-4)GlcNAc(b1-2)Man(a1-3)[GlcNAc(b1-3)Gal(b1-4)GlcNAc(b1-3)Gal(b1-4)GlcNAc(b1-2)Man(a1-6)]Man(b1-4)GlcNAc(b1-4)[Fuc(a1-6)]GlcNAc
# Method in brief: as §1
# [35] = target: GlcNAc(b1-4)GlcNAc(b1-4)GlcNAc(b1-4)GlcNAc(b1-4)GlcNAc
# Method in brief: as §1
# [36] = target: GlcNAc(b1-4)[GlcNAc(b1-6)]GalNAc
# Method in brief: as §1
# [37] = target: Kdn(a2-3)Gal(b1-3)GalNAc
# Method in brief: as §1
# [38] = target: Kdn(a2-3)Gal(b1-4)Glc
# Method in brief: as §1
# [39] = target: Man(a1-2)Man(a1-3)Man
# Method in brief: as §1
# [40] = target: Neu5Ac(a2-3)Gal(b1-3)GalNAc
# Method in brief: as §1
# [41] = target: Neu5Ac(a2-3)Gal(b1-3)GlcNAc(b1-4)Gal(b1-4)Glc
# Method in brief: as §1
# [42] = target: Neu5Ac(a2-3)Gal(b1-4)GlcNAc(b1-2)[Neu5Ac(a2-3)Gal(b1-4)GlcNAc(b1-6)]Man(a1-6)[Neu5Ac(a2-3)Gal(b1-4)GlcNAc(b1-2)Man(a1-3)][GlcNAc(b1-4)]Man(b1-4)GlcNAc(b1-4)GlcNAc
# Method in brief: as §1
# [43] = target: Neu5Ac(a2-3)Gal(b1-4)GlcNAc(b1-3)Gal(b1-4)GlcNAc(b1-3)Gal(b1-4)GlcNAc
# Method in brief: as §1
# [44] = target: Neu5Ac(a2-3)Gal(b1-4)GlcNAc(b1-3)Gal(b1-4)GlcNAc(b1-3)Gal(b1-4)GlcNAc(b1-2)Man(a1-3)[Neu5Ac(a2-3)Gal(b1-4)GlcNAc(b1-3)Gal(b1-4)GlcNAc(b1-3)Gal(b1-4)GlcNAc(b1-2)Man(a1-6)]GalNAc
# Method in brief: as §1
# [45] = target: Neu5Ac(a2-3)Gal(b1-4)GlcNAc(b1-3)[Neu5Ac(a2-3)Gal(b1-4)GlcNAc(b1-6)]GalNAc
# Method in brief: as §1
# [46] = target: Neu5Ac(a2-3)Gal(b1-4)GlcNAc6S
# Method in brief: as §1
# [47] = target: Neu5Ac(a2-3)Gal(b1-4)[Fuc(a1-3)]GlcNAc(b1-3)Gal
# Method in brief: as §1
# [48] = target: Neu5Ac(a2-3)Gal(b1-4)[Fuc(a1-3)]GlcNAc(b1-3)Gal(b1-4)[Fuc(a1-3)]GlcNAc(b1-3)Gal(b1-4)[Fuc(a1-3)]GlcNAc
# Method in brief: as §1
# [49] = target: Neu5Ac(a2-6)Gal(b1-4)GlcNAc(b1-2)Man(a1-6)[Gal(b1-4)GlcNAc(b1-2)Man(a1-3)]Man(b1-4)GlcNAc(b1-4)GlcNAc
# Method in brief: as §1
# [50] = target: Neu5Ac(a2-8)Neu5Ac(a2-3)[GalNAc(b1-4)]Gal(b1-4)Glc
# Method in brief: as §1
# [51] = target: Neu5Ac(b2-6)Gal(b1-4)GlcNAc
# Method in brief: as §1
binder,measurement,setting,value
"CrataBL (Crataeva tapia), C0HJA4 (protein) AILTGVPYYILPSTSRAGFSPDNLRKNTSQLSCPLDLITQLRFPRRIGVPVIFTPQNSSLKVVPLSHNLNIHTCSDLWFCPESKIWTVKSSLTHGGSVVTTGGTFRSLGSWFRIERHGDSYKLVHCPRGSTPCRDVGIETVGGGGRRYLAPRDRPLAVRFTRASG",glycan array binding signal (z-score),[1],-0.444
same,glycan array binding signal (z-score),[2],-0.486
same,glycan array binding signal (z-score),[3],-0.497
same,glycan array binding signal (z-score),[4],5.81
same,glycan array binding signal (z-score),[5],-0.054
same,glycan array binding signal (z-score),[6],-0.507
same,glycan array binding signal (z-score),[7],-0.41
same,glycan array binding signal (z-score),[8],-0.443
same,glycan array binding signal (z-score),[9],0.386
same,glycan array binding signal (z-score),[10],-0.383
same,glycan array binding signal (z-score),[11],-0.243
same,glycan array binding signal (z-score),[12],-0.451
same,glycan array binding signal (z-score),[13],-0.207
same,glycan array binding signal (z-score),[14],-0.412
same,glycan array binding signal (z-score),[15],-0.333
same,glycan array binding signal (z-score),[16],-0.533
same,glycan array binding signal (z-score),[17],-0.465
same,glycan array binding signal (z-score),[18],-0.376
same,glycan array binding signal (z-score),[19],-0.247
same,glycan array binding signal (z-score),[20],-0.276
same,glycan array binding signal (z-score),[21],-0.237
same,glycan array binding signal (z-score),[22],-0.021
same,glycan array binding signal (z-score),[23],5.22
same,glycan array binding signal (z-score),[24],2.38
same,glycan array binding signal (z-score),[25],3.14
same,glycan array binding signal (z-score),[26],11.7
same,glycan array binding signal (z-score),[27],6.61
same,glycan array binding signal (z-score),[28],2.96
same,glycan array binding signal (z-score),[29],5.29
same,glycan array binding signal (z-score),[30],0.423
same,glycan array binding signal (z-score),[31],5.23
same,glycan array binding signal (z-score),[32],-0.374
same,glycan array binding signal (z-score),[33],-0.23
same,glycan array binding signal (z-score),[34],-0.076
same,glycan array binding signal (z-score),[35],-0.186
same,glycan array binding signal (z-score),[36],-0.434
same,glycan array binding signal (z-score),[37],0.64
same,glycan array binding signal (z-score),[38],0.084
same,glycan array binding signal (z-score),[39],-0.472
same,glycan array binding signal (z-score),[40],0.131
same,glycan array binding signal (z-score),[41],-0.112
same,glycan array binding signal (z-score),[42],-0.386
same,glycan array binding signal (z-score),[43],-0.389
same,glycan array binding signal (z-score),[44],2.17
same,glycan array binding signal (z-score),[45],0.163
same,glycan array binding signal (z-score),[46],2.07
same,glycan array binding signal (z-score),[47],-0.448
same,glycan array binding signal (z-score),[48],-0.51
same,glycan array binding signal (z-score),[49],0.067
same,glycan array binding signal (z-score),[50],0.475
same,glycan array binding signal (z-score),[51],-0.387
